A short description of test [1]: qHTS assay to identify aromatase inhibitors - cell viability counter screen (AID 743084).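 Also: cells stimulated with testosterone during compound exposure; nearly all actives have a fitted effect of over 55% in size.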
In test [2] the target is Aryl hydrocarbon receptor (Homo sapiens) (UniProt P35869). Description: qHTS assay to identify small molecule that activate the aryl hydrocarbon receptor (AhR) signaling pathway (AID 743085). Also: nearly all actives have a fitted effect of over 15% in size. Also: potency is read from the fitted curve at half-maximal effect.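 As to activation: HG2L7.5c1 human HepG2 liver cells with stably integrated DRE-driven firefly reporter; series mostly up to about 70 µM.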 In short, it runs like this:
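Luminescence (ONE-Glo) from a dioxin-responsive-element luciferase reporter in HG2L7.5c1 HepG2 cells after 24 hr compound exposure at 37C; viability measured by CellTiter-Fluor fluorescence beforehand.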

A short description of test [3]: qHTS assay to identify small molecule that activate the aryl hydrocarbon receptor (AhR) signaling pathway - cell viability counter screen (AID 743086).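 Also: HepG2 liver cells carrying the AhR DRE luciferase reporter; series mostly up to about 70 µM; nearly all actives have a fitted effect of over 45% in size.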 In short, it runs like this:
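Cytotoxicity counter screen: CellTiter-Fluor signal (30 min, 37 C) in 4000 HepG2 cells/well carrying the DRE-luciferase reporter, following 24 h compound exposure at 37 C.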
Background: Quantitative high-throughput screening tests each substance at several concentrations.

For test [4], the target named is Peroxisome proliferator-activated receptor gamma (Homo sapiens) (UniProt P37231). Description: qHTS assay to identify small molecule agonists of the peroxisome proliferator-activated receptor gamma (PPARg) signaling pathway (AID 743094; active = well fitted activation curve with a large enough effect in the signal ratio in the repeat runs, not every such curve was filed as active; the % refers to the signal ratio). In short, it runs like this: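 GeneBLAzer PPARg UAS-bla HEK293H cells were plated, rested 5 h, then exposed to compounds for 17 h at 37C. Beta-lactamase activity was read by LiveBLAzer B/G FRET substrate fluorescence after 1 h at room temperature.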

Test [5] shares this target. The test is described as follows: qHTS assay to identify small molecule antagonists of the peroxisome proliferator-activated receptor gamma (PPARg) signaling pathway (AID 743191; calls by dose curve; also: series mostly up to about 63 µM; nearly all actives have a fitted effect of over 30% in size). In short, it runs like this:
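Beta-lactamase reporter under UAS control in HEK293H PPARg-bla cells; compound treatment 17 h at 37C. Read-out: fluorescence intensity after 1 h room-temperature incubation with LiveBLAzer B/G FRET substrate.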

Test [6] can be described thus: qHTS assay to identify small molecule antagonists of the peroxisome proliferator-activated receptor gamma (PPARg) signaling pathway - cell viability counter screen (AID 743194). Also: nearly all actives have a fitted effect of over 55% in size. To be noted: Potency: co-treated with 50 nM rosiglitazone. In short, it runs like this: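 Viability was measured as CellTiter-Glo luminescence in GeneBLAzer PPARg UAS-bla HEK293H cells. These cells had been exposed 17 h at 37 C to compounds together with rosiglitazone at 50 nM final, with the beta-lactamase readout taken in the same wells.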

Test [7] is described as follows: qHTS assay for small molecule agonists of the antioxidant response element (ARE) signaling pathway (AID 743202; active = well fitted activation curve with a large enough effect in the signal ratio in the repeat runs, not every such curve was filed as active; the % refers to the signal ratio). In short, it runs like this:
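An ARE-responsive beta-lactamase gene stably integrated in HepG2 cells serves as reporter. After 5 h plating and 16 h compound incubation at 37 C, fluorescence of the B/G FRET substrate was measured.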

A short description of test [8]: qHTS assay for small molecule agonists of the antioxidant response element (ARE) signaling pathway - cell viability counter screen (AID 743203; calls by dose curve; also: nearly all actives have a fitted effect of over 55% in size). In short, it runs like this:
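ARE-bla HepG2 cells were plated, rested 5 h at 37C/5% CO2, then exposed to compounds in DMSO for 16 h. Viability was read as CellTiter-Glo luminescence after 30 min at room temperature, in the same wells as the ARE screen.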

A short description of test [9]: qHTS assay for small molecule activators of the heat shock response signaling pathway - cell viability counter screen (AID 743209). Also: nearly all actives have a fitted effect of over 50% in size. In short, it runs like this:
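HSE-bla HeLa cells plated overnight, then exposed to Tox21 compounds (23 nL in DMSO) for 5 h at 37 C. After the bla reporter read, CellTiter-Glo was added in the same wells and luminescence read after 30 min at room temperature.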

Test [10] can be described thus: qHTS assay to identify small molecule agonists of the peroxisome proliferator-activated receptor delta (PPARd) signaling pathway - cell viability counter screen (AID 743211). Also: nearly all actives have a fitted effect of over 55% in size. In short, it runs like this: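 Viability was measured as CellTiter-Glo luminescence (30 min, room temperature) in the same wells as the beta-lactamase readout. GeneBLAzer PPARd UAS-bla HEK293H cells received compound after 5 h plating and were incubated 17 h at 37 C.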

The target in test [11] is Peroxisome proliferator-activated receptor delta (Homo sapiens) (UniProt Q03181). Description: qHTS assay to identify small molecule agonists of the peroxisome proliferator-activated receptor delta (PPARd) signaling pathway (AID 743212; calls by dose curve). In short, it runs like this:
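HEK293H UAS-bla reporter cells, human PPARd system; compounds delivered in DMSO after 5 h plating, then at 37 C. Beta-lactamase FRET read, 2 h RT substrate step.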

Test [12] is described as follows: qHTS assay to identify small molecule antagonists of the peroxisome proliferator-activated receptor delta (PPARd) signaling pathway - cell viability counter screen (AID 743213). Also: nearly all actives have a fitted effect of over 50% in size. In short, it runs like this: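 HEK293H PPARd UAS-bla cells, 5 h pre-incubation, compound + L165041 300 nM final, 17 h 37 C; B/G FRET substrate 2 h RT; then CellTiter-Glo 30 min RT, luminescence.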

Test [13] concerns the target Peroxisome proliferator-activated receptor delta (Homo sapiens) (UniProt Q03181). Description: qHTS assay to identify small molecule antagonists of the peroxisome proliferator-activated receptor delta (PPARd) signaling pathway (AID 743215; active = well fitted inhibition curve with a large enough effect in the signal ratio in the repeat runs, not every such curve was filed as active; the % refers to the signal ratio;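 also: cells stimulated with agonist L165041 at 300 nM final during compound exposure; series mostly up to about 62 µM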). In short, it runs like this: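 PPARd-bla HEK293H cells (UAS-bla reporter) preincubated 5 h, then given compound plus 300 nM final L165041 agonist for 17 h at 37 C. Beta-lactamase activity read by LiveBLAzer B/G FRET substrate fluorescence after 2 h at room temperature.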

The nature of test [14]: qHTS assay to identify small molecule agonists of the farnesoid-X-receptor (FXR) signaling pathway - cell viability counter screen (AID 743218). Also: nearly all actives have a fitted effect of over 45% in size. In short, it runs like this:
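FXR-UAS-bla HEK 293T cells exposed to compounds for 16 h at 37C. Cytotoxicity read in the same wells by CellTiter-Glo luminescence after 30 min at room temperature, following the beta-lactamase FRET read.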

Test [15] in a line: qHTS assay to identify small molecule antagonists of the farnesoid-X-receptor (FXR) signaling pathway - cell viability counter screen (AID 743221; active = well fitted cell-killing curve with a large enough effect in the repeat runs, not every such curve was filed as active; also: nearly all actives have a fitted effect of over 50% in size). In short, it runs like this: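 Cytotoxicity counter screen run in the FXR-bla reporter wells: HEK 293T cells exposed to compound with 50 uM (final) chenodeoxycholic acid for 16 h, 37 C, then viability measured by CellTiter-Glo luminescence after 30 min, room temperature.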

A short description of test [16]: qHTS assay for small molecule activators of the heat shock response signaling pathway (AID 743210; active = well fitted activation curve with a large enough effect in the signal ratio in the repeat runs, with a control signal flat, not every such curve was filed as active; the % refers to the signal ratio;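 also: HeLa cells with beta-lactamase reporter driven by heat shock elements; series mostly up to about 63 µM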). In short, it runs like this:
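In HSE-bla HeLa cells, 5 h compound incubation (37 C) precedes addition of LiveBLAzer B/G substrate; after 2.5 h at room temperature, fluorescence intensity indicates reporter induction.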

For test [17], the target named is Bile acid receptor (Homo sapiens) (UniProt Q96RI1). Description: qHTS assay to identify small molecule agonists of the farnesoid-X-receptor (FXR) signaling pathway (AID 743220; active = well fitted activation curve with a large enough effect in the signal ratio in the repeat runs, not every such curve was filed as active; the % refers to the signal ratio). In short, it runs like this: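 Beta-lactamase reporter under UAS control in GeneBLAzer FXR HEK 293T cells (5000/well) measured with LiveBLAzer FRET substrate after 2 h at room temperature. Compound exposure lasted 16 h at 37C.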

In test [18] the target is Vitamin D3 receptor (Homo sapiens) (UniProt P11473). Description: qHTS assay to identify small molecule agonists of the vitamin D receptor (VDR) signaling pathway (AID 743222; calls by dose curve). In short, it runs like this: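 VDR-bla cells plated 4 h at 37 C, then exposed to compounds for 16 h at 37 C. Beta-lactamase reporter activity measured by fluorescence after 2 h room-temperature loading with LiveBLAzer B/G FRET substrate.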

For test [19] the target is unchanged. Description: qHTS assay to identify small molecule antagonists of the vitamin D receptor (VDR) signaling pathway (AID 743223; active = well fitted inhibition curve with a large enough effect in the signal ratio in the repeat runs, not every such curve was filed as active; the % refers to the signal ratio). In short, it runs like this: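 Antagonist mode: compound added to VDR-bla cells alongside agonist 1alpha,25-dihydroxyvitamin D3 (3 nM final), incubation 16 h at 37C. Read-out is LiveBLAzer FRET fluorescence, 2 h at room temperature.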

SMILES strings stand for the structures. Records with an inconclusive call do not appear. Active and inactive are the calls of the source. Unless noted, calls follow the shape of the dose curve; as a rule, active = well fitted curve in the direction sought with a large enough effect in the repeat runs; inconclusive = weak or mixed curves; inactive = no such curve, though single readings can be large; an effect the other way counts as inactive or inconclusive.

Chain of Peroxisome proliferator-activated receptor delta (Homo sapiens) (Q03181 whole entry, looked up): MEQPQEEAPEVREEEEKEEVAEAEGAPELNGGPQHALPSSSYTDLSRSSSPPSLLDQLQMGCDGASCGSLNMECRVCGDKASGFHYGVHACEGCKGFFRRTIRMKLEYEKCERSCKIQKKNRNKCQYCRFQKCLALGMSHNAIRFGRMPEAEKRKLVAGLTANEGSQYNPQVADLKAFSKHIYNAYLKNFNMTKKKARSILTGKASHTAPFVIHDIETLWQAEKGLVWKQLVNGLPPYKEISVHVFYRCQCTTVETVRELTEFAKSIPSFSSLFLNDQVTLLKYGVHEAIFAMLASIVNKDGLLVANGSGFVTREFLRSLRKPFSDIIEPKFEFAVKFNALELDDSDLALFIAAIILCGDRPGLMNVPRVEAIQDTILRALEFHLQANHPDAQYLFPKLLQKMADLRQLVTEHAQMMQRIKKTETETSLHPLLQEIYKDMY
Chain of Vitamin D3 receptor (Homo sapiens) (P11473 whole entry, looked up): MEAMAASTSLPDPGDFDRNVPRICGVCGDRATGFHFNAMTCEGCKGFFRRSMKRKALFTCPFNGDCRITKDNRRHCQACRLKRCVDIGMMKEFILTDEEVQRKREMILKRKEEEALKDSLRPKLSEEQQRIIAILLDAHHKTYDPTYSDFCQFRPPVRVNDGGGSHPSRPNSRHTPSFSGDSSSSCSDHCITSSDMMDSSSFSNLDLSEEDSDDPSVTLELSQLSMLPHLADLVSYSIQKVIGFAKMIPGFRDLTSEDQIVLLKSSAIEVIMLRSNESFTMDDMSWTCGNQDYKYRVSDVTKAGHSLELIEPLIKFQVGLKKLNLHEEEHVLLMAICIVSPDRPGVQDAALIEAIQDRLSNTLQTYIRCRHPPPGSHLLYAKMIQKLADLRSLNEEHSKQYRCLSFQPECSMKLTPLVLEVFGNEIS
Chain of Bile acid receptor (Homo sapiens) (Q96RI1 whole entry, looked up): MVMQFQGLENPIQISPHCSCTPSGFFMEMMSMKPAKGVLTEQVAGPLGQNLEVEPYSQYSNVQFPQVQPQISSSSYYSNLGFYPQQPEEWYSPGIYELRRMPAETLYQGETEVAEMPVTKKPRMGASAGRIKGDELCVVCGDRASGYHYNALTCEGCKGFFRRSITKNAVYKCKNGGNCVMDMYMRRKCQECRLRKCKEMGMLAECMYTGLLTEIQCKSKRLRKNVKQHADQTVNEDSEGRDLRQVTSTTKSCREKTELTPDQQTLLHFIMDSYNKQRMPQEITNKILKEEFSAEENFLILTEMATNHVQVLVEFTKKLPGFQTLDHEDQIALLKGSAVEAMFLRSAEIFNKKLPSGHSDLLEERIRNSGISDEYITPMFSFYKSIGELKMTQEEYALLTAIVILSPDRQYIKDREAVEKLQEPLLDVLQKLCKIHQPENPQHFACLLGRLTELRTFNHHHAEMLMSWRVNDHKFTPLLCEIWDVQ
Chain of Aryl hydrocarbon receptor (Homo sapiens) (P35869 whole entry, looked up): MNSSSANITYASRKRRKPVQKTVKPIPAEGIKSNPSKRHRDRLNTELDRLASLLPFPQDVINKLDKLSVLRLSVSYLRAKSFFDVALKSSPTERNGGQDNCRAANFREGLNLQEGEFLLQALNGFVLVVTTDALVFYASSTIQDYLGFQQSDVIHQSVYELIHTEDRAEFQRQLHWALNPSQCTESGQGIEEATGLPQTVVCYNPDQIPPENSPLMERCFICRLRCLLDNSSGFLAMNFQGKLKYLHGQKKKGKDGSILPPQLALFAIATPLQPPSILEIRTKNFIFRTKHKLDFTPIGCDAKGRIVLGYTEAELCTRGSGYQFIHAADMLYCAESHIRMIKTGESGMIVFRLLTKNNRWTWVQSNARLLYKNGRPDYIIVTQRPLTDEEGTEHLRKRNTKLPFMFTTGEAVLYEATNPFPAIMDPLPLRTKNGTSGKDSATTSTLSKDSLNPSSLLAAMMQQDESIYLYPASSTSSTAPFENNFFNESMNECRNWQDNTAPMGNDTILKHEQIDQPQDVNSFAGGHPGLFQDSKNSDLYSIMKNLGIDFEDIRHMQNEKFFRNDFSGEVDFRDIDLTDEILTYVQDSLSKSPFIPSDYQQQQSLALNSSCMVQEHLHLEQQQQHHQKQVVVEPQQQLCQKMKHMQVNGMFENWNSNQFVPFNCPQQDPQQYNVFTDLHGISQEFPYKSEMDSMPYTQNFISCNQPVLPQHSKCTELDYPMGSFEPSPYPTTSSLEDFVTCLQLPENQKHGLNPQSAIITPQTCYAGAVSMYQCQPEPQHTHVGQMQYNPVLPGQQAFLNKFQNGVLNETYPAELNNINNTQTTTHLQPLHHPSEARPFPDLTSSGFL
Chain of Peroxisome proliferator-activated receptor gamma (Homo sapiens) (P37231 whole entry, looked up): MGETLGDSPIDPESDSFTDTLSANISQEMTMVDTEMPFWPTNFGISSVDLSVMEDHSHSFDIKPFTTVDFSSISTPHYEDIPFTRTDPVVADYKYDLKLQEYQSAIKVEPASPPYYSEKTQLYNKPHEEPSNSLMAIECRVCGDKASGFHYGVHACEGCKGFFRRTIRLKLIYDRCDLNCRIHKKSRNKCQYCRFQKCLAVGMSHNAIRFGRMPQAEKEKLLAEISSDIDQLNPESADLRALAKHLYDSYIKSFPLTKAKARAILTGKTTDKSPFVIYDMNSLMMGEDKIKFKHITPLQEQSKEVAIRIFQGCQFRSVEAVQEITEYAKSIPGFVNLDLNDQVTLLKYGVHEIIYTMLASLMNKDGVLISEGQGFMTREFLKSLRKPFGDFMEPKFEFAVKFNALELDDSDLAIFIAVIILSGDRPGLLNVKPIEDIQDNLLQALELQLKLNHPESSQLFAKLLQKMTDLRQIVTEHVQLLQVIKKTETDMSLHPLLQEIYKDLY

On to `CC(C)[C@@H](C(=O)O[C@@H](C#N)c1cccc(Oc2ccccc2)c1)c1ccc(Cl)cc1`, for which the Potency entry in [1], in [2], in test [3], in test [4], in test [5] and in test [6] was “inactive” each time. The Potency result in test [7], in [8], in [9], in [10], in test [12] and in test [13] was “inactive” throughout. Further, the Potency entry in [14] and in test [15] was “inactive” each time. In addition, the call in test [11] was inactive.
For the compound `O=C(O)c1cc(Cl)ccc1Cl`, the Potency entry in [1], in [2], in test [3], in test [4], in test [5] and in test [6] was “inactive” in each case. The Potency entry in test [7], in test [8], in test [9], in [16], in test [10] and in test [12] was “inactive” in each case. Further, the Potency entry in test [13], in [14], in [15] and in test [19] was “inactive” throughout. Further, the compound was classed as inactive in [11], in test [17] and in test [18].
`COC1CC(=C(c2cccs2)c2cccs2)C[N+](C)(C)C1` (stereo not drawn): the Potency result in test [1], in [2], in test [3], in test [4], in test [5] and in test [6] was “inactive” throughout. In addition, the Potency result in test [8], in test [9], in test [16], in test [10], in test [12] and in test [13] was “inactive” throughout. Further, the Potency result in test [14], in test [15] and in test [19] was “inactive” each time. Further, the result in test [11], in test [17] and in test [18] was inactive.
As to `Nc1ccc2c(c1)Cc1ccccc1-2`, the Potency entry in test [1], in [3], in test [4], in [5], in test [6] and in [8] was “inactive” throughout. Besides, the Potency entry in test [9], in test [16], in test [12], in test [13], in test [14] and in [15] was “inactive” in each case. In addition, the Potency result in test [19] is “inactive”. The Potency in [2] is 68.2 µM (active). Also, the outcome in test [11] and in test [18] was inactive.
With `CN1CC[C@]23c4c5ccc(O)c4O[C@H]2[C@@H](O)C=C[C@H]3[C@H]1C5`, the Potency result in test [1], in test [2], in test [3], in test [4], in [5] and in test [6] was “inactive” in each case. Moreover, the Potency result in test [7], in test [8], in test [9], in [10], in [12] and in test [14] was “inactive” throughout. The Potency result in test [15] was “inactive”. The compound was classed as inactive in test [18].
Consider `C[N+]1(CCC(C(N)=O)(c2ccccc2)c2ccccc2)CCCCC1`, for which the Potency result in [1], in [2], in test [3], in test [4], in test [5] and in test [6] was “inactive” in each case. Further, the Potency result in test [8], in [9], in [16], in test [10], in test [13] and in [14] was “inactive” each time. The Potency entry in [15] is “inactive”. Also, the call in test [11] and in test [17] was inactive.
Turning to `NC(=S)c1c(Cl)cccc1Cl`, the Potency result in test [1], in test [2], in test [3], in test [4], in test [5] and in [6] was “inactive” each time. In addition, the Potency entry in [8], in [9], in [16], in [10], in test [12] and in [13] was “inactive” in each case. For the same compound, the Potency result in test [14] is “inactive”. Further, the call in test [11] was inactive.
As to `Cc1nc(N(C)C)nc(OC(=O)N(C)C)c1C`, the Potency result in [1], in test [2], in [3], in test [4], in test [5] and in test [6] was “inactive” in each case. The Potency entry in test [8], in test [9], in test [16], in test [10], in [12] and in [13] was “inactive” in each case. Moreover, the Potency entry in [14] and in test [15] was “inactive” each time. Further, the compound was classed as inactive in [11], in test [17] and in test [18].

(Values after PubChem BioAssay (Tox21).)
